In PubChem BioAssay AID686970 (National Center for Advancing Translational Sciences (NCATS), 2013):
The whole screen tested about 360,000 compounds, of which about 6,000 (1.7%) were called active. A call without a number means that no potency is given here. Inconclusive results (about 8%) are left out. This is one part of a sample in which actives are shown more often than they occur. Calls come from the whole dose curve; as a rule, active = well fitted cell-killing curve with a large enough effect; inconclusive = small, poorly fitted or top-dose-only effect, or effect the other way; inactive = flat fitted curve, though single readings scatter.

Test: qHTS for induction of synthetic lethality in tumor cells producing 2HG: qHTS for the HT-1080-NT fibrosarcoma cell line;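 note: NT is the 2HG producing partner of a matched IDH1 knockdown line; nearly all actives have a fitted effect of over 55% in size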
Conditions: HT-1080-NT fibrosarcoma viability, CellTiter-Glo ATP luminescence, 48 h; series mostly up to 46.1 µM
Outline: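 Viability by CellTiter-Glo luminescence after 48 h compound exposure at 37C of HT-1080-NT cells (750/well, RPMI, 5% FBS). % activity scaled between DMSO wells and medium-only wells, then curve-fitted and categorized by curve class.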
Potency is the fitted concentration of half-maximal effect.

Compound	Potency
C=CCn1c(CC(=O)Nc2cccc(OC)c2)nnc1SCC(=O)NC1CCCCC1	inactive
CCn1c(/C=C/c2ccc([N+](=O)[O-])o2)nc2ccccc2c1=O	2.59 µM (active)
CCc1nc2c(OCCOc3ccccc3)cccn2c1N(C)C(=O)c1cccs1	inactive
Fc1cnc(N2CCOCC2)nc1NCc1ccccc1	inactive
O=C(Nc1ccc(Br)cn1)C1CCN(S(=O)(=O)c2cccs2)CC1	9.2 µM (active)
O=C(O)C1CC(=O)N(Cc2cccnc2)C1 (centres undefined)	inactive
CC(C)C[C@H]1CN([C@@H](Cc2ccccc2)CN2CCC[C@@H]2CN2C(=O)C(=O)NC[C@@H]2Cc2ccc(O)cc2)C(=O)C(=O)N1CCc1ccccc1	inactive
O=S1(=O)CC(N2CCC(Cc3ccccc3)CC2)CN1Cc1ccccc1 (centres undefined)	inactive
CCc1ccc(C2C(C#N)=C(N)Oc3n[nH]c(CC(=O)OC)c32)cc1 (centres undefined)	inactive
CCc1nc2c(OCCOc3ccccc3)cccn2c1N(C)C(=O)c1ccccc1F	inactive
CC(=O)OC[C@@H]1CN(Cc2ccccc2)C[C@H](n2cnc3c(NCc4ccco4)ncnc32)O1	inactive
CCn1cc(CN2CCC(C(=O)Nc3cccc(-c4cccc(Cl)c4)c3)CC2)c(C)n1	20.6 µM (active)
Cc1cc(N)n2nc(-c3ccc(C(C)(C)C)cc3)cc2n1	16.4 µM (active)
O=C(COC(=O)c1ccccc1C(=O)N1CCN(c2ccccc2)CC1)NCc1ccccc1	inactive
O=S1(=O)CC(N2CCN(CCO)CC2)CN1C1CCCC1 (centres undefined)	inactive
O=C(Nc1ccc(Cl)c(C(F)(F)F)c1)C1Cc2c(-c3ccccc3Oc3ccccc3)ccnc2O1 (centres undefined)	inactive
Cc1cc(C)c2c(c1)cc(C)c1nnc(SCC(=O)Nc3cc(C)on3)n12	6.31 µM (active)
CCCCN1C(=O)C(CC(=O)NC(c2ccccc2)c2ccccc2)CC(C(=O)N2CCOCC2)=C1C (centres undefined)	inactive
COc1ccc(/C=C(\C#N)c2c[nH]c3ccccc23)cc1	0.411 µM (active)
O=C(NCCc1ccc(Cl)cc1)c1cccc(N2CCCC2=O)c1	inactive
CC[C@@H]1Cc2cc(O)ccc2C2=C1c1ccc(O)cc1C[C@H]2CC	18.4 µM (active)
O=C(NCc1cccc(C(F)(F)F)c1)c1ccc2sc(COCCO)nc2c1	inactive
Cc1nc2ccccn2c(=O)c1NC(=O)c1ccc(Br)o1	inactive
N#Cc1ccc(-c2ccc3nccn3c2)cc1	inactive
CCC(=O)N1CCCC1(C)C(=O)Nc1ccc2c(c1)CCN2C(C)=O (centres undefined)	inactive

Compound	Potency
COc1ccc(C2Nc3ccc(NC(=O)COC(C)=O)cc3C(=O)N2Cc2ccccc2)cc1COc1ccc(NC(C)=O)cc1 (centres undefined)	inactive
COc1ccc(-c2cc(NC=O)c3ncc(-c4cccc(C(=O)N(C)C)c4)n3c2)c(OC)c1	inactive
Cc1ccc(S(=O)(=O)N2CCOCC2)cc1NC(=O)c1ccncc1	inactive
CC(=O)C[C@@H]1OC[C@H](CO)N1S(=O)(=O)c1ccc(C)cc1	inactive
CC1=C/C(=N\OS(=O)(=O)c2ccccc2)C=CC1=O	20 µM (active)
CCN1/C(=C/C(=S)Nc2ccccc2)Sc2ccccc21	6.51 µM (active)
CCCCCc1c(C)nc(N2CCN(Cc3ccc4c(c3)OCO4)CC2)[nH]c1=O	inactive
CCc1nc2ccc(C(=O)N(C)CCN(C)C)cn2c1N(CC)CCOC	inactive
Oc1ccc(/C=N/N(Cc2ccccc2)c2ccccc2)cc1	20.6 µM (active)
O=C(Cn1c(-c2cscn2)nc2ccccc21)Nc1ccc(Cl)cc1	inactive
CCOC(=O)c1cc(-c2sc(NC(=O)c3ccccc3)nc2C)n(-c2ccc(Br)cc2)n1	inactive
Cc1occc1C(=O)NNC(=S)NCC(C)C	inactive
CC1(C(=O)NS(=O)(=O)c2ccc(Cl)cc2)CCN1C(=O)CC1CCCC1 (centres undefined)	inactive
Cc1cc(NC(=O)CSc2nnc(-c3ccco3)n2N)no1	inactive
Cc1cccc(C)c1NC(=O)C(c1ccc(C(F)(F)F)cc1)n1c(=O)c(-c2ccco2)nc2ccccc21 (centres undefined)	inactive
O=C(O)c1ccccc1Cc1ccc(F)c2ccccc12	inactive
COC(=O)C1(C(=O)OC)C/C=C\CN(S(=O)(=O)c2ccccc2[N+](=O)[O-])CCC1	inactive
Cc1cc(=O)c2ccc(NC(=O)c3ccccc3)cc2[nH]1	inactive
Cc1ccccc1Cn1c(C)c(C(=O)NCc2cccc(C(F)(F)F)c2)sc1=O	inactive
Cc1ccc(Oc2ccc3c(c2)C(=O)N(c2cccc4cccnc24)C3=O)cc1	inactive
Cc1nc(N=C(N)N)nc2c(C)cccc12	10.3 µM (active)
Cc1ccc(-c2ccc(CN3C(C(C)C)C(=O)N(Cc4cn(CCC5OCCCO5)nn4)CCS3(=O)=O)cc2)cc1 (centres undefined)	inactive
COc1cccc(-c2cc3nc(NCCOc4ccccc4Cl)n(C)c(=O)c3s2)c1	inactive
Nc1nnc(SCC(=O)Nc2ccc3nc(SCC(=O)Nc4ccccc4)sc3c2)s1	inactive
CCc1nc2c(OCc3ccc(C(=O)OC)cc3)cccn2c1N(C)C(=O)C(C)C	inactive

Compound	Potency
COc1ccccc1-n1c(SCC(=O)Nc2cccc(C(=O)O)c2)nnc1-c1ccccc1O	inactive
COC(=O)[C@]12CCCCC=C1N(Cc1ccc(Cl)cc1Cl)C(=O)[C@H](CC(=O)NCc1cccc3ccccc13)C2	inactive
O=C(c1ccc(Oc2ccc(Cl)cc2)c([N+](=O)[O-])c1)N1CCCC1	inactive
CCN(CC)C(=O)C1=C(C)N(Cc2ccccc2)C(=O)C(CC(=O)NC(c2ccccc2)c2ccccc2)C1 (centres undefined)	inactive
Cc1ccc(-n2c(SCC(=O)N/N=C/C=C/c3ccccc3[N+](=O)[O-])nc3ccccc3c2=O)cc1	inactive
COCCCNC(=O)c1cccc2c(-c3ccc(O)c(OC)c3)coc12	inactive
COc1cccc(OCCOc2cccc(/C=N/n3cnnc3)c2)c1	inactive
Cc1cc(OCc2ccc(C(=O)Nc3ccc(C(=O)O)cc3)o2)ccc1Cl	11.6 µM (active)
O=C(COC(=O)c1ccc(S(=O)(=O)N2CCCCCC2)cc1)Nc1ccccc1C(F)(F)F	inactive
COc1ccc(CC(NC(C)=O)C(=O)NC2CCN(C(=O)c3ccc(OC)c(OC)c3)CC2)cc1OC (centres undefined)	inactive
COC(=O)c1sc(NC(=S)NC(=O)c2ccc(C)cc2)nc1C	inactive
CCOC(=O)N1CCN(S(=O)(=O)c2ccc(C(=O)Nc3ccc(F)cc3F)cc2)CC1	1.78 µM (active)
O=C(NCc1ccccn1)[C@@H]1CCCN1C(=O)[C@@H]1CCCN1C(=O)c1ccccc1	inactive
O=C(OCc1ccccc1)N1CCC2CC1c1cc(N3CCN(S(=O)(=O)c4cc(Cl)cc(Cl)c4)CC3)ccc12 (centres undefined)	inactive
COc1ccc(Br)c(Cn2c(C)c(C(=O)NCc3cccs3)sc2=O)c1	inactive
CC1=C(C(=O)N2CCOCC2)CC(CC(=O)NCCCN(C)C)C(=O)N1Cc1ccc(C(C)(C)C)cc1 (centres undefined)	inactive
O=C(NC(=O)c1ccccc1)Nc1ccccc1O	inactive
COC(=O)[C@H](CCSC)NC(=O)Nc1ccc(OC)cc1	inactive
Cc1ccc(-c2nn(-c3ccccc3)cc2C(=O)Nc2cccc(S(=O)(=O)N3CCOCC3)c2)cc1	inactive
COc1ccccc1NC1=NC(c2ccc(Cl)cc2)N=C(N)N1 (centres undefined)	10 µM (active)
Fc1ccc2[nH]c3c(N4CCN(Cc5ccc6c(c5)OCO6)CC4)ncnc3c2c1	23.1 µM (active)
COc1ccc(CNc2nc(NCc3ccc(OC)cc3)c3ncn(C4CCCC4)c3n2)cc1	7.31 µM (active)
COc1ccc(C(C)C)cc1-c1ccc2nncn2c1	inactive
Cc1noc(C)c1-c1ccc(C(=O)NCc2ccncc2)c2occc12	inactive
Cc1ccccc1NC(=O)NCC1CCN(Cc2cccc(Cl)c2)CC1	inactive

Compound	Potency
CC1(C(=O)NS(=O)(=O)c2cccc(OC(F)F)c2)CCN1C(=O)COc1ccc(Cl)cc1 (centres undefined)	inactive
CCCCn1nnnc1C(c1cccc(OC)c1OC)N1CCN(C/C=C/c2ccccc2)CC1 (centres undefined)	inactive
COc1ccccc1CN1CCN(C(c2ccccc2)c2ccccc2)CC1	inactive
NC(=O)CSc1nnc(NC(=O)c2ccc(Br)o2)s1	inactive
C=C(C)COc1ccc(-c2n[nH]c(C)c2-c2ccccc2)c(O)c1	20.6 µM (active)
COc1ccc(NS(=O)(=O)c2ccc(N3CCOCC3)c(NC(=O)/C=C/C(=O)O)c2)cc1	inactive
CCCCN1C[C@H](c2ccc(Br)cc2)[C@@H](CC(=O)Nc2ccc(Br)cc2)C1=O	inactive
Cc1cc2c3ccccc3[nH]c(=O)n2n1	inactive
CCCNC(=O)C1(C)CCCN(C(=O)c2cccc(OC(C)=O)c2C)C1 (centres undefined)	inactive
O=C1CCC(C(=O)OCC(=O)Nc2ccc(OC(F)F)cc2)=NN1	inactive
CCc1nc2c(=O)[nH]cnc2o1	inactive
Cc1cccc(-c2ncc(CN3CCC(CO)(CCCc4ccccc4)CC3)cn2)c1	inactive
COC(=O)[C@]12CCCCC=C1N(Cc1cccc3ccccc13)C(=O)[C@H](CC(=O)N1CCOCC1)C2	inactive
COc1ccc2c(c1)c(=Cc1ccc(N(C)C)cc1)c1cc(-c3ccccc3)[n+](C)n12	13 µM (active)
CCOC1=C2CN(S(=O)(=O)c3ccc(C)cc3)[C@H](c3cccs3)C[C@H]2[C@H]2C(=O)N(c3ccccc3)C(=O)[C@H]2C1	inactive
COc1cc(C#Cc2ccc3cc(CCCO)oc(=O)c3c2)cc(OC)c1	4.61 µM (active)
Cn1c(=O)c2c(ncn2CCc2ccccc2)n(C)c1=O	inactive
CCOC(=O)N1C(=O)C[C@](Sc2ccc(C)cc2)(C(=O)OC)[C@H]1c1ccccc1	inactive
COc1ccc(-c2cc(C(=O)NCCCN3CCOCC3)no2)cc1	inactive
CCCCNC(=O)c1nc(C2CCN(S(=O)(=O)c3ccc(F)c(F)c3)CC2)oc1-c1cccc(C(F)(F)F)c1	inactive
Cc1cc(OCC(=O)Nc2nccs2)c2c(C)c(C)c(=O)oc2c1	inactive
COc1ccc(CN2CCC(C)(Oc3cccc(F)c3)C2)c2ccccc12 (centres undefined)	inactive
Cc1ccccc1NC(=O)CSc1nc2ccc(Nc3nc(N4CCOCC4)nc(N4CCOCC4)n3)cc2s1	inactive
Cc1cccc(C)c1-n1nnnc1C1(C)CCC(=O)N1CCOc1ccccc1 (centres undefined)	inactive
